The text below walks through data of PubChem BioAssay (NCI).

Assay in all cases: NCI-60 one-dose screen, 48 h (100 = growth as untreated, 0 = no growth, -100 = all killed)
What all share (details): 10 µM unless noted

In experiment [1] the test system is SR leukemia.
The test system of experiment [2] is RPMI-8226 leukemia.
Experiment [3] has as its system OVCAR-8 ovarian.
For experiment [4], the system named is OVCAR-5 ovarian.
The test system of experiment [5] is OVCAR-4 ovarian.
In experiment [6] the test system is SK-OV-3 ovarian.
The subject of experiment [7] is IGROV1 ovarian.
The test system of experiment [8] is HS 578T breast.
Experiment [9] has as its system NCI/ADR-RES ovarian.
For experiment [10], the system named is T-47D breast.
For experiment [11], the system named is BT-549 breast.
Experiment [12] concerns MDA-MB-435 melanoma.
Experiment [13] relates to SW-620 colon.
Experiment [14] relates to MCF7 breast.
Experiment [15] deals with HCT-116 colon.
For experiment [16], the system named is HCC-2998 colon.
Experiment [17] relates to KM12 colon.

Molecules are shown by their SMILES. The panel holds about 83,000 compounds, 20% with a hit somewhere; the sample as a whole holds those more often.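 Single-dose data. Exposure time 48 hours. Values below 10 considered active.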 A number with no mark means an inactive call. Activity calls are given as the source filed them.

Consider `COc1ccc(/C=N/NC(=O)c2c(N)nn(C)c2Nc2ccccc2)cc1`, for which the growth in [1] was 18.9%; in experiment [2], 61.6%; in experiment [3], 70.8%; in experiment [4], 76.9%; in experiment [5], 87%; in experiment [6], 49.6%. Besides, the growth in experiment [7] is 39.6%; in experiment [8] it was 38.1%; in experiment [9], 33%; in experiment [10], 42.4%; in experiment [11], 14%; in [12] it was -31% (active). The growth in [13] is 16%; in [14], 17.6%; in experiment [15], 15%; in [16] it was 59.2%; in [17] it was 27.8%.

As for `CC(C)(C)c1cc(NC(=O)Nc2ccc(-c3cn4c5c(sc4n3)CCc3c[nH]cc3-5)cc2)no1`, the growth in experiment [1] was 2.1% (active); in [2] it was -18.6% (active); in experiment [3], 32.7%; in experiment [4] it was 47.7%; in experiment [5], 49%; in experiment [6], 33.7%. Also, the growth is 38% in experiment [7]; -10.4% (active) in experiment [8]; 29% in experiment [9]; 18.5% in experiment [10]; 18.7% in experiment [11]; 26% in experiment [12]. Also, the growth is 17.8% in [13]; -6.97% (active) in experiment [14]; 23.2% in experiment [15]; 24% in experiment [16]; 6.68% (active) in experiment [17].

Turning to `Fc1cccc(Cl)c1/C=N/Nc1nc(N/N=C/c2c(F)cccc2Cl)nc(N2CCCCC2)n1`, the growth in [1] was 16.1%; in experiment [2], 3.27% (active); in experiment [3], 25.8%; in [4] it was 27.8%; in [5] it was 21%; in experiment [6] it was 39.1%. Further, the growth in [7] was 17.7%; in experiment [8] it was 33.3%; in experiment [9], 15.2%; in [10] it was 11%; in experiment [11], 68.4%; in [12] it was 3.75% (active). The growth in experiment [13] is 17.2%; in [14] it was 3.1% (active); in experiment [15], 19.5%; in experiment [16], 24.4%; in experiment [17], 10.8%.

`O=C(O)c1ccc(-n2c(=O)n(-c3cccc(C(F)(F)F)c3)c(=O)c3cc(-c4ccc(F)cc4F)ccc32)cc1`: the growth in experiment [1] was 8.91% (active); in experiment [2] it was -7.92% (active); in experiment [3], 13.9%; in experiment [4], 24.8%; in [5], 31.2%; in [6] it was 2.5% (active). The growth in experiment [7] was 17.8%; in [8], -4.81% (active); in [9], 3.12% (active); in [10] it was -5.81% (active); in experiment [11], -3.47% (active); in experiment [12], 5.93% (active). Also, the growth is 15.5% in experiment [13]; 1.46% (active) in [14]; 4.2% (active) in experiment [15]; 13.4% in [16]; 4.47% (active) in experiment [17].

With `COc1ccc(/C=N/N=C(/c2ccccc2)c2ccc3nc(-c4ccc(Cl)cc4)[nH]c3c2)cc1`, the growth in experiment [1] is 71.2%; in experiment [2] it was 48.6%; in [3], 80.4%; in experiment [4], 81.5%; in experiment [5] it was 75%; in experiment [6], 93.2%. In addition, the growth is 97.5% in experiment [7]; 97.4% in experiment [8]; 85% in experiment [9]; 63.5% in experiment [10]; 85.7% in experiment [11]; 85% in experiment [12]. Besides, the growth in experiment [13] is 88.3%; in experiment [14] it was 72%; in experiment [15], 75.4%; in experiment [16] it was 89.6%; in experiment [17], 75.8%.

With `CSc1ccc(C(=NNS(=O)(=O)c2ccc(C)cc2)c2ccc(Cl)cc2)cc1`, the growth was 114% in experiment [1]; 97.8% in [2]; 99.5% in experiment [3]; 94.3% in experiment [4]; 102% in experiment [5]; 111% in [6]. The growth is 96.8% in experiment [7]; 101% in experiment [8]; 98.2% in experiment [9]; 89.7% in experiment [10]; 118% in experiment [11]; 106% in experiment [12]. The growth was 102% in experiment [13]; 88.2% in experiment [14]; 98.2% in experiment [15]; 103% in experiment [16]; 97.1% in experiment [17].

Regarding `CN1CCN(Cc2ccc(NC(=O)c3cncc(C#Cc4cnc5ccc(OC6CCOCC6)nn45)c3)cc2C(F)(F)F)CC1`, the growth in experiment [1] is -16.2% (active); in [2] it was -20.9% (active); in experiment [3], -58.8% (active); in experiment [4], -55.4% (active); in [5], -53.7% (active); in [6], -73.7% (active). In addition, the growth in [7] was -43.3% (active); in experiment [8], -38.1% (active); in experiment [9], -37.7% (active); in experiment [10] it was -56.1% (active); in [11], -82.7% (active); in experiment [12], -81.6% (active). The growth in experiment [13] was -18.2% (active); in [14], -67.1% (active); in [15], -89.5% (active); in [16] it was -68.5% (active); in experiment [17], -68.5% (active).

For the molecule `N#C/C(=C\c1cccc2c1OCO2)C(=O)Nc1sc2c(c1C#N)CCCC2`, the growth in experiment [1] is 90.3%; in experiment [2] it was 101%; in experiment [3], 105%; in [4] it was 101%; in experiment [5], 108%; in experiment [6] it was 98.5%. The growth in experiment [7] is 100%; in experiment [8], 102%; in experiment [9], 106%; in experiment [10], 93.8%; in experiment [11] it was 107%; in experiment [12], 103%. Moreover, the growth was 106% in experiment [13]; 97.6% in experiment [14]; 98.4% in experiment [15]; 120% in experiment [16]; 103% in [17].

Regarding `CC[C@H](CC[C@@H](C)[C@H]1CC[C@H]2[C@@H]3CC(=O)C4=CC(=O)/C(=C/c5ccc([N+](=O)[O-])cc5)C[C@]4(C)[C@H]3CC[C@]12C)C(C)C`, the growth in experiment [1] is 84.3%; in experiment [2], 83.5%; in [3] it was 100%; in experiment [4] it was 105%; in experiment [5] it was 108%; in [6] it was 124%. For the same molecule, the growth in [7] is 111%; in experiment [8] it was 119%; in experiment [9], 106%; in experiment [10], 89.1%; in experiment [11] it was 109%; in [12] it was 94.4%. Besides, the growth is 110% in [13]; 84.8% in experiment [14]; 86.5% in experiment [15]; 105% in experiment [16]; 100% in [17].
